The record followed here is ChEMBL document CHEMBL3988442, “University of Dundee, Small-Polar-MMV Screening Library” (2021).

Structures are written as SMILES. The whole screen tested about 48,000 compounds, of which about 13,000 (27%) showed an effect of 50% or more. The list shows a part of the results.

This assay concerns Wolbachia pipientis. Kind of assay: Anti-Wolbachia Cell-Based Screen. To be noted: 5 µM. The class given is functional. Details: scale not given: in the data most compounds retested in dose-response had high values.
In the case of `CN1C[C@@H]2CN(C(=O)NCc3ccccc3)CCC[C@]2(C(=O)O)C1.O=C(O)C(F)(F)F`, the “Percent Effect” value is on record as 10.95%.

Turning to `Cc1ccc(C(=O)N2CCCC(N(C)C(=O)OC(C)(C)C)C2)o1` (stereo not drawn), the “Percent Effect” value is listed as 9.731%. On to `CC(=O)N1CCO[C@@H]2CN(S(=O)(=O)c3ccc(C)cc3)CC[C@@H]2C1`, for which the “Percent Effect” value is on record as 106.7%. To `CCn1cc(C(=O)n2nc(C)cc2C)c(S(=O)(=O)N2CCCCC2)n1` belongs -19.19%; to `CNC(=O)C1(C)CN(Cc2cn(C)c3ccc(F)cc23)CCO1` (stereo not drawn), 119.3%. Turning to `CN1CCN(C(=O)c2cnsn2)c2cc(F)ccc21`, the “Percent Effect” value amounted to 151.8%. For the molecule `CC[C@H](C)Nc1ncc(-c2ccn(C3CCN(C(C)=O)CC3)n2)cn1`, the “Percent Effect” value is given as 95.97%.

Consider `Cc1cccc2c1nc1n2[C@@H](CNC(=O)c2ccccn2)COC1`, for which the “Percent Effect” value was -9.692%. To `COCCN1C(=O)[C@H]2CC[C@@H]1CN(c1nccc(C3CCCC3)n1)C2` belongs -7.608%; to `COc1ccc2c(c1)CCCC2CC(=O)O` (stereo not drawn), -1.038%; to `CCOCCNC(=O)c1cccnc1Sc1cc(OC)ccc1OC`, 152.7%.

Regarding `CN1[C@H]2CC[C@@H]1CN(C(=O)c1sccc1S(N)(=O)=O)CC2`, the “Percent Effect” value is -9.156%. On to `CCc1nc(NCCCOC)c2c(n1)c(C)nn2C`, for which the “Percent Effect” value is 12.69%.

As for `CC(C)=CCN1CCN(C(C)c2cccnc2)CC1` (stereo not drawn), the “Percent Effect” value is on record as 2.838%. As for `CCC(C)C(=O)NCCCn1nc(C)cc1C` (stereo not drawn), the “Percent Effect” value turned out to be 119.6%. For the molecule `CCOC(=O)NCCC(=O)NCc1ccnc(Oc2ccc(F)cc2)c1`, the “Percent Effect” value is 11.47%. For the molecule `Cn1ccnc1CN1C(=O)CO[C@H]2CN(Cc3ccccc3O)C[C@H]21`, the “Percent Effect” value is recorded as -13.53%. Regarding `Cc1csc(CN(C)CCCOc2cccc(C#N)c2)n1`, the “Percent Effect” value is on record as 1.685%.

For `N#Cc1cccc(CN2CCCC2Cn2cncn2)c1` (stereo not drawn), the “Percent Effect” value was -16.52%.

Take `O=C(c1ccc(Cl)cc1)N1CCC(N2CCCOC2=O)CC1`: the “Percent Effect” value is 100%. Regarding `CC(C)N(Cc1ccc(C(=O)O)o1)C(C)C.Cl`, the “Percent Effect” value was -3.405%. Consider `CC(C)(C)c1cn2c(n1)C(CNCc1cnn3ccccc13)CCC2` (stereo not drawn), for which the “Percent Effect” value is recorded as 3.116%. To `COc1ccc2c(CN3CCCN(Cc4ccncc4)CC3)n[nH]c2c1` belongs -3.33%; to `Cc1nnc(CN2CCCCC2c2nc(-c3ccccc3)no2)s1` (stereo not drawn), -13.6%. For the molecule `CC(C)CC1SCC(=O)Nc2c1cnn2-c1ccc(F)cc1` (stereo not drawn), the “Percent Effect” value was found to be 52.58%. For `COc1c(C)cnc(CNC(=O)CCOCc2ccccc2)c1C`, the “Percent Effect” value is 7.332%. To `CCOc1ccccc1C(=O)NS(=O)(=O)c1ccc2c(c1)OCCCO2` belongs -4.596%; to `Cl.Fc1cccc(F)c1Cn1c(C2CCNCC2)cc2cccnc21`, 115.5%. `Cc1cccc(CNC(=O)CC2CCN(S(C)(=O)=O)CC2)n1`: the “Percent Effect” value is given as 82.07%. To `Cc1cnn(Cc2cc(F)ccc2F)c1NC(=O)NC1CC1` belongs -2.224%; to `Cc1ccccc1N1CCN(c2ccncn2)C(C)C1` (stereo not drawn), 0.9098%. To `CCOC(=O)c1cnn(-c2cc(C)ccn2)c1N` belongs -12.86%; to `COc1ccc2c(c1)CCCC2CC(=O)NCC(C)(C)C(=O)O` (stereo not drawn), -16.88%; to `O=C(Nc1ccc2c(c1)OCCO2)c1ccc(=O)[nH]n1`, 99.56%. As for `CCN(Cc1cccc(NC(=O)COC)c1)C(C)=O`, the “Percent Effect” value came to -0.3601%. Take `O=C(O)c1cccc(C2CCCN(S(=O)(=O)C3CC3)C2)c1` (stereo not drawn): the “Percent Effect” value is reported as 5.769%. As to `CC(=O)N1Cc2nccn2CC(CNC(=O)c2cnccn2)C1` (stereo not drawn), the “Percent Effect” value is recorded as -28.44%. `CC(C)n1cc(C(=O)NCCc2cn3ccsc3n2)cn1`: the “Percent Effect” value is listed as -2.025%. With `CN(C)CCNc1ccc(-c2nc(COc3ccccc3)no2)cn1`, the “Percent Effect” value was determined as -0.8633%. With `COCCN1CCN(CC(=O)N(C)Cc2ccsc2)CC1`, the “Percent Effect” value is listed as -3.337%.

Consider `Cn1cnnc1C1CCN(C(=O)CCCOc2ccccc2F)CC1`, for which the “Percent Effect” value is -1.592%. To `N#CCC(=O)NCc1nnc2n1CCN(Cc1ccco1)C2` belongs -13.02%; to `Cn1c(C2CC2)nc2c1CCN(CCOc1ccc(C#N)cc1)C2`, -1.848%; to `COc1cccc2c1ccn2CC(=O)Nc1nc[nH]n1`, 91.25%. For the molecule `CN(C)C(=O)CCNC(=O)NCc1ccc(Br)cc1Cl`, the “Percent Effect” value was 9.255%. For `FC(F)(F)c1ccc2nc([C@H]3CCN(C4CCOCC4)C3)[nH]c2c1`, the “Percent Effect” value stood at -2.136%. On to `CCNc1ncc(C(=O)NCCNc2ccncc2C)cn1`, for which the “Percent Effect” value is given as 11.05%. As to `CC(C)c1ccc(OCCC(=O)N(C)CC(=O)N(C)C)cc1`, the “Percent Effect” value was found to be -12.7%. With `O=C(NC[C@H]1OC[C@@H]2CN(Cc3ccco3)CC[C@@H]21)c1cccnc1.O=C(O)C(F)(F)F.O=C(O)C(F)(F)F`, the “Percent Effect” value came out at 98.92%. As to `Cc1cc(-c2nn3c(C(C)C)nnc3s2)on1`, the “Percent Effect” value came to 113.9%.

Turning to `COCCN1C[C@@H](C)[C@@]2(COCCN(C(=O)c3ccoc3)C2)C1`, the “Percent Effect” value worked out at 1.711%. Take `O=C([C@@H]1CC[C@@H]2[C@@H](CCN2c2ncccn2)O1)N1CCCO1`: the “Percent Effect” value was 3.223%.

Turning to `CCc1nc(CCNC(=O)NC2CC(=O)N(C(C)(C)C)C2)cs1` (stereo not drawn), the “Percent Effect” value is listed as 17.05%.
